{
  "source": "the antibiotic and cytotoxicity screens of Wong et al. (2023)",
  "note": "Screen size: about 39,000 compounds; about 3,300 (8.5%) were called active. The full list was thinned out, with actives kept by preference.",
  "data": [
    {"test_system": "HepG2", "assay": "cytotoxicity call (relative viability < 0.9)", "conditions": "10 µM", "values": [
      {"smiles": "CCCC#Cc1ccc2c(c1)O[C@@H](CN(C)S(=O)(=O)c1cccc(F)c1)[C@H](C)CN([C@H](C)CO)S2(=O)=O", "cytotoxicity call": "inactive"},
      {"smiles": "O=C(N[C@H](c1ccc(F)cc1)c1ccc2ccccc2n1)C1CCN(Cc2ccc3ccccc3n2)CC1", "cytotoxicity call": "inactive"},
      {"smiles": "Cc1noc(C)c1S(=O)(=O)Nc1ccc2c(c1)CC(=O)N([C@@H](C)CO)C[C@@H](C)[C@H](CN(C)S(=O)(=O)c1ccc(Cl)cc1)O2", "cytotoxicity call": "active"},
      {"smiles": "c1cnc2ccc3ncccc3c2c1", "cytotoxicity call": "inactive"},
      {"smiles": "Cc1cc(C(=O)Nc2cccc3c2O[C@H](CN(C)Cc2ccccc2)[C@@H](C)CN([C@@H](C)CO)C3=O)n(C)n1", "cytotoxicity call": "inactive"},
      {"smiles": "Cc1noc(C)c1NC(=O)N(C)C[C@@H]1Oc2ccc(NC(=O)c3ccncc3)cc2CC(=O)N([C@@H](C)CO)C[C@H]1C", "cytotoxicity call": "inactive"},
      {"smiles": "CCC1(O)CC2CN(CCc3c([nH]c4ccccc34)C(C(=O)OC)(c3cc4c(cc3OC)N(C)C3C(O)(C(=O)OC)C(OC(C)=O)C5(CC)C=CCN6CCC43C65)C2)C1.O=S(=O)(O)O", "note": "(stereo not given)", "cytotoxicity call": "active"},
      {"smiles": "COCC(=O)N(C)C[C@H]1Oc2cc(-c3ccc(C#N)cc3)ccc2S(=O)(=O)N([C@@H](C)CO)C[C@H]1C", "cytotoxicity call": "inactive"},
      {"smiles": "COc1ccc(CCNC(=O)[C@@]2(Sc3ccc(C)cc3)CC(=O)N(Cc3cc(C(F)(F)F)cc(C(F)(F)F)c3)[C@@H]2c2ccc(CO)cc2I)cc1", "cytotoxicity call": "inactive"},
      {"smiles": "C[C@@H]1O[C@H](O[C@@H]2[C@H](O)C[C@@]3(C)[C@@H](CC[C@]4(C)[C@H]3CC=C3[C@H]5CC(C)(C)CC[C@@]5(C(=O)O[C@H]5O[C@@H](C)[C@@H](O)[C@H](O[C@H]6OC[C@@H](O)[C@@H](O)[C@@H]6O)[C@H]5O[C@@H]5O[C@H](C)[C@H](O)[C@H](O[C@@H]6OC[C@H](O)[C@H](O[C@@H]7O[C@H](C)[C@@H](O)[C@H](O)[C@@H]7O)[C@H]6O)[C@H]5O)[C@@H](O)C[C@@]34C)[C@]2(C)CO)[C@@H](O)[C@H](O[C@H]2OC[C@@H](O)[C@@H](O[C@H]3OC[C@@H](O[C@H]4OC[C@@](O)(CO)[C@@H]4O)[C@@H](O)[C@@H]3O)[C@@H]2O)[C@@H]1O", "cytotoxicity call": "inactive"},
      {"smiles": "COc1ccc(CN(C)C[C@H]2OCCCC[C@@H](C)Oc3ccc(NS(=O)(=O)c4ccc(OC)cc4)cc3C(=O)N([C@@H](C)CO)C[C@@H]2C)cc1", "cytotoxicity call": "inactive"},
      {"smiles": "Cc1ccc(S(=O)(=O)Nc2ccc3c(c2)CC(=O)N([C@@H](C)CO)C[C@@H](C)[C@@H](CN(C)S(=O)(=O)c2c(C)noc2C)O3)cc1", "cytotoxicity call": "inactive"},
      {"smiles": "Cc1noc(C)c1NC(=O)N(C)C[C@@H]1OCCCC[C@H](C)Oc2ccc(NS(=O)(=O)c3ccccc3)cc2C(=O)N([C@H](C)CO)C[C@@H]1C", "cytotoxicity call": "inactive"},
      {"smiles": "O=C(C[C@H]1C[C@@H]2c3cc(NC(=O)c4ccc5c(c4)OCO5)ccc3O[C@@H]2[C@@H](CO)O1)NCc1ccc(Oc2ccccc2)cc1", "cytotoxicity call": "active"},
      {"smiles": "C[C@H]1CN([C@@H](C)CO)C(=O)c2cc(C#CC3(O)CCCC3)cnc2O[C@@H]1CN(C)C(=O)Cc1ccccc1", "cytotoxicity call": "inactive"},
      {"smiles": "C[C@@H]1CN([C@H](C)CO)C(=O)Cc2cc(NC(=O)Nc3ccc(F)cc3)ccc2O[C@H]1CN(C)CC1CCCCC1", "cytotoxicity call": "active"},
      {"smiles": "CCn1c(Cl)nc2c1c(=O)n(C)c(=O)n2C", "cytotoxicity call": "inactive"},
      {"smiles": "C[C@@H]1CN([C@@H](C)CO)C(=O)c2cc(NC(=O)CCCCCC(=O)Nc3ccccc3N)ccc2O[C@@H](C)CCCCO[C@@H]1CN(C)CC1CCCCC1", "cytotoxicity call": "inactive"},
      {"smiles": "COc1ccc2c(c1)/C(=N\\O)C(=O)N2", "cytotoxicity call": "inactive"},
      {"smiles": "NC(=O)c1ccc[n+](C2OC(COP(=O)([O-])OP(=O)(O)OCC3OC(n4cnc5c(N)ncnc54)C(O)C3O)C(O)C2O)c1", "note": "(stereo not given)", "cytotoxicity call": "inactive"},
      {"smiles": "CCCN(CCC)c1cc(N2CCCC2)c2ccccc2c1", "cytotoxicity call": "active"},
      {"smiles": "C[C@H](CO)N1C[C@H](C)[C@@H](CN(C)Cc2ccc(-c3ccccc3)cc2)Oc2c(NC(=O)Nc3ccc(F)cc3)cccc2C1=O", "cytotoxicity call": "inactive"},
      {"smiles": "O=C(O)CCN1C(=O)NC2(CCCC2)C1=O", "cytotoxicity call": "inactive"},
      {"smiles": "COc1ccc(S(=O)(=O)Nc2ccc3c(c2)C(=O)N([C@H](C)CO)C[C@@H](C)[C@H](CN(C)C(=O)CCC(F)(F)F)OCCCC[C@@H](C)O3)cc1", "cytotoxicity call": "inactive"},
      {"smiles": "C[C@@H]1CCCCO[C@@H](CN(C)S(=O)(=O)c2cccs2)[C@H](C)CN([C@H](C)CO)C(=O)c2cc(NC(=O)Nc3ccccc3)ccc2O1", "cytotoxicity call": "active"},
      {"smiles": "C[C@@H]1CCCCO[C@H](CN(C)Cc2ccc(Cl)c(Cl)c2)[C@H](C)CN([C@@H](C)CO)C(=O)c2cc(NS(=O)(=O)c3ccc(F)cc3)ccc2O1", "cytotoxicity call": "active"},
      {"smiles": "C[C@H](CO)N1C[C@H](C)[C@@H](CN(C)C(=O)CCN2CCCCC2)Oc2ncc(C#Cc3ccccc3)cc2C1=O", "cytotoxicity call": "inactive"},
      {"smiles": "Cc1ccc(S(=O)(=O)N(C)C[C@@H]2OCCCC[C@H](C)Oc3ccc(NC(=O)NC4CCCCC4)cc3C(=O)N([C@H](C)CO)C[C@H]2C)cc1", "cytotoxicity call": "active"},
      {"smiles": "CC(C)NC(=O)Nc1ccc2c(c1)CC(=O)N([C@@H](C)CO)C[C@H](C)[C@@H](CN(C)Cc1ccc3c(c1)OCO3)O2", "cytotoxicity call": "inactive"},
      {"smiles": "COc1cccc(CN(C)C[C@@H]2OCc3ccccc3-c3c(n(C)c4ccccc34)C(=O)N([C@H](C)CO)C[C@@H]2C)c1", "cytotoxicity call": "inactive"},
      {"smiles": "C[C@@H]1CN([C@H](C)CO)C(=O)c2cccc(NC(=O)Nc3ccccc3)c2O[C@@H]1CN(C)Cc1ccc(C(=O)Nc2ccccc2N)cc1", "cytotoxicity call": "inactive"},
      {"smiles": "C[C@@H]1CN([C@H](C)CO)C(=O)Cc2cc(NS(=O)(=O)c3ccc(Cl)cc3)ccc2O[C@@H]1CN(C)C(=O)Nc1ccc(C(F)(F)F)cc1", "cytotoxicity call": "inactive"},
      {"smiles": "COc1ccc(NC(=O)N(C)C[C@H]2Oc3ncc(C#CCN(C)C)cc3C(=O)N([C@H](C)CO)C[C@H]2C)cc1", "cytotoxicity call": "inactive"},
      {"smiles": "COCCCNC(=O)[C@@]1(Cc2ccccc2I)c2ccccc2C(=O)N(Cc2ccccc2OC)[C@H]1c1ccc(CO)cc1", "cytotoxicity call": "inactive"},
      {"smiles": "C[C@@H]1CCCCO[C@@H](CN(C)C(=O)Nc2ccccc2)[C@H](C)CN([C@H](C)CO)C(=O)c2cc(NS(=O)(=O)c3ccccc3)ccc2O1", "cytotoxicity call": "inactive"},
      {"smiles": "C[C@H](CO)N1C[C@H](C)[C@@H](CN(C)S(=O)(=O)c2cn(C)cn2)Oc2cc(C#Cc3ccc(F)cc3)ccc2S1(=O)=O", "cytotoxicity call": "inactive"},
      {"smiles": "C[C@H]1CN([C@@H](C)CO)C(=O)c2cccc(NC(=O)Nc3ccc(C(F)(F)F)cc3)c2O[C@@H]1CN(C)C(=O)Nc1ccc(C(F)(F)F)cc1", "cytotoxicity call": "active"},
      {"smiles": "O=C(CCCCCNC(=O)OCCCCO[C@@H]1C[C@H](c2ccc(C(F)(F)F)cc2)C=C(C(=O)N2CCN(Cc3ccc4c(c3)OCO4)CC2)O1)NO", "cytotoxicity call": "inactive"},
      {"smiles": "C[C@H](CO)N1C[C@H](C)[C@@H](CN(C)CC2CCCCC2)OCc2ccccc2-c2c(n(C)c3ccccc23)C1=O", "cytotoxicity call": "inactive"},
      {"smiles": "CCOC(=O)[C@H](Cc1c[nH]c2ccccc12)NC(=O)Cn1cc(CN2C(=O)COC[C@H]2c2ccccc2)nn1", "cytotoxicity call": "active"},
      {"smiles": "Cc1noc(C)c1S(=O)(=O)Nc1ccc2c(c1)C(=O)N([C@H](C)CO)C[C@H](C)[C@@H](CN(C)C(=O)Nc1ccccc1)O2", "cytotoxicity call": "inactive"},
      {"smiles": "CCCN(C)C[C@H]1Oc2cc(C#Cc3ccccc3OC)ccc2S(=O)(=O)N([C@@H](C)CO)C[C@H]1C", "cytotoxicity call": "inactive"},
      {"smiles": "COc1ccc(C(=O)CC(=O)c2ccc(C(C)(C)C)cc2)cc1", "cytotoxicity call": "inactive"},
      {"smiles": "CCOC(=O)N(C)C[C@H]1OCc2cn(nn2)CCCC(=O)N([C@@H](C)CO)C[C@H]1C", "cytotoxicity call": "inactive"},
      {"smiles": "Cc1noc(C)c1S(=O)(=O)Nc1ccc2c(c1)C(=O)N([C@H](C)CO)C[C@@H](C)[C@@H](CN(C)C(=O)Nc1ccc(C(F)(F)F)cc1)OCCCC[C@@H](C)O2", "cytotoxicity call": "active"},
      {"smiles": "C[C@H]1CN([C@@H](C)CO)C(=O)CCCn2nncc2CO[C@@H]1CN(C)C(=O)CCCN(C)C", "cytotoxicity call": "inactive"},
      {"smiles": "CC(C)NC(=O)N[C@@H]1C=C[C@@H](CC(=O)O)O[C@H]1CO", "cytotoxicity call": "inactive"},
      {"smiles": "CCO/C(O)=C1/C(=O)CN(C)C1=O", "cytotoxicity call": "inactive"},
      {"smiles": "CS(=O)(=O)N1CCCn2c(nnc2Cn2cccn2)C1", "cytotoxicity call": "inactive"},
      {"smiles": "COc1cccc(S(=O)(=O)N2C[C@@H](O)COC[C@H]3O[C@@H](CC(=O)N4CCN(c5ccccc5)CC4)CC[C@@H]32)c1", "cytotoxicity call": "inactive"},
      {"smiles": "CCCN(C)C[C@H]1Oc2cc(C#Cc3cccc(OC)c3)ccc2S(=O)(=O)N([C@@H](C)CO)C[C@H]1C", "cytotoxicity call": "inactive"},
      {"smiles": "COc1ccc2c3c(n(c2c1)C)[C@H](CO)N(C[C@]13CCN(CC1)C(=O)CC1CC1)C(=O)CN1CCOCC1", "cytotoxicity call": "inactive"},
      {"smiles": "C[C@@H]1CCCCO[C@H](CN(C)S(=O)(=O)c2cccs2)[C@@H](C)CN([C@H](C)CO)C(=O)c2cc(NS(=O)(=O)c3ccc(Cl)cc3)ccc2O1", "cytotoxicity call": "inactive"},
      {"smiles": "C[C@@H]1CN([C@@H](C)CO)C(=O)c2cc(NS(C)(=O)=O)ccc2O[C@@H](C)CCCCO[C@H]1CN(C)CC1CC1", "cytotoxicity call": "inactive"},
      {"smiles": "Cc1cccc(C)c1OC[C@@H](C)N", "cytotoxicity call": "inactive"},
      {"smiles": "CC(C)NC(=O)Nc1ccc2c(c1)CC(=O)N([C@@H](C)CO)C[C@@H](C)[C@@H](CN(C)C(=O)Nc1ccc3c(c1)OCO3)O2", "cytotoxicity call": "inactive"},
      {"smiles": "O=C(O)c1cc2n(n1)CCC2", "cytotoxicity call": "inactive"},
      {"smiles": "C[C@@H]1CN([C@@H](C)CO)C(=O)c2cc(C#CCN(C)C)cnc2O[C@H]1CN(C)C(=O)c1ccc2c(c1)OCO2", "cytotoxicity call": "inactive"},
      {"smiles": "COc1ccc([Si](C)(C)[C@@H]2[C@@H](CCn3cc(CCO)nn3)O[C@]3(C(=O)N(C)c4ccccc43)[C@H]2C)cc1", "cytotoxicity call": "inactive"},
      {"smiles": "C[C@H](CO)N1C[C@H](C)[C@@H](CN(C)Cc2ccc(Oc3ccccc3)cc2)Oc2ccc(NC(=O)Nc3ccc(F)cc3)cc2C1=O", "cytotoxicity call": "inactive"},
      {"smiles": "CC(C)(C)[S@](=O)N1Cc2cc(C(=O)N3CCCCC3)nc(-c3cccc(-c4ccccc4F)c3)c2[C@@H]1CCO", "cytotoxicity call": "inactive"}
    ]}
  ]
}
